# Assay outcomes as filed in PubChem.
# Hits are enriched below; roughly 11% of the tested compounds scored in any of these assays.
# ALDH1A1 inh: ALDH1A1 (human) enzyme inhibition. P00352. Purified ALDH1A1, NADH fluorescence, propionaldehyde substrate. Potency, µM (series often up to 75.3 µM), for the others: at the highest dose activity, negative = inhibition, hits mostly inhibitors. 220,000 compounds, 7.3% hits;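 also: potency is read from the fitted curve at half-maximal effect; plate controls were no enzyme wells and a reference inhibitor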
# Target sequence (P00352 whole entry, looked up): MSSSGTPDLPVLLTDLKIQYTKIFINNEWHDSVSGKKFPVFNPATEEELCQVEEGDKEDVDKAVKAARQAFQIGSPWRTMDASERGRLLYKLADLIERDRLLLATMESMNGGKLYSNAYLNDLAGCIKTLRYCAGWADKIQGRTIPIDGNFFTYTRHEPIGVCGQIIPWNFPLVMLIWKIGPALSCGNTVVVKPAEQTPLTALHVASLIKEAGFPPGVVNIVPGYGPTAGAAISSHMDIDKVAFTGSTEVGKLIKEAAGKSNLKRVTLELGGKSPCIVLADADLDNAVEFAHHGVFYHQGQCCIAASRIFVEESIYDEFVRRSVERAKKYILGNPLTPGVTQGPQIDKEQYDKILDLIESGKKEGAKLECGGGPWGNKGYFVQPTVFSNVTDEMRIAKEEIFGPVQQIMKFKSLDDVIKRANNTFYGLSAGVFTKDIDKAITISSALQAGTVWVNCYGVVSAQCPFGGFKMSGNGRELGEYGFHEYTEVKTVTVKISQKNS
# HPGD inh: blocks human HPGD enzyme activity; purified HPGD, NADH fluorescence kinetic, PGE2 substrate; P15428; AID 894; Potency, µM, inactives show top-dose activity change, negative = inhibition, hits mostly inhibitors; 150,000 compounds, 4.3% hits; also: potency is read from the fitted curve at half-maximal effect
#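 NADH formation kinetics: reaction with 30 uM PGE2 and 1 mM NAD+ (final), 20 nM enzyme, Tris-HCl pH 8 with Tween 20, after 15 min compound preincubation at room temperature. Fluorescence change, last versus first of five reads.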
# PNC assembly inh: perinucleolar compartment assembly inhibition; PC3M PTB-GFP, PNC prevalence imaging, 16 h; hits give low values; activity change (PNC), negative = inhibition, % at 10 µM; 140,000 compounds, 3.1% hits; AID 2417;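 active = readout at or below -70, meaning at least 70% loss of cells showing the perinucleolar compartment, a nuclear body marking cancer cells; inconclusive = readout between -30 and a set limit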;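 also: plate controls were DMSO wells for no effect and camptothecin positive control wells for full effect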
#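 Compounds are pinned in duplicate onto adhered PC3M cells stably expressing GFP-tagged PTB and incubated 16 h at 37 C. Cells are then fixed, nuclei stained with Hoechst, and PNC-positive cells counted.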
# Starred values were filed as active, the others as inactive; u = inconclusive; x = no result shown; ! = not active in a repeat; [ ] = remark or other dose. Unless noted, calls follow the shape of the dose curve; as a rule, active = well fitted inhibition curve with a large enough effect (not every such curve was filed as active); inconclusive = small, poorly fitted or top-dose-only effect, or another doubt; inactive = no such curve, though single readings can be large or run the other way. Unless noted, % is scaled to controls: 0 for no effect and ±100 for the full control effect.
SMILES,ALDH1A1 inh,HPGD inh,PNC assembly inh
Cc1cc(Cl)ccc1Oc1ccccc1C(=O)CC#N,9.6%,x,x
O=[N+]([O-])/C(C(Cl)=C(Cl)Cl)=C(/Sc1ccccc1)N1CCCCC1,17.8µM*,x,x
O=C(c1ccc(S(=O)(=O)N2CCCCCC2)cc1)N1CCN(c2ccccn2)CC1,12.6µM*,-17.8%,22.3
CCOc1ncccc1C(=O)NCC1COc2ccccc2O1 (stereo not drawn),-10.8%,-16.4%,-4.1
Cc1ccc(OCCn2cc(/C(N)=N/O)c3ccccc32)cc1C,u,-4.8%,13.4
CCCC(=O)NNC(=O)c1ccoc1C,10.2%,-6.1%,-17.7
CC1(C)CC(=O)C(C=NCCN2CCN(C3CC(=O)N(c4cccc(Br)c4)C3=O)CC2)=C(O)C1 (stereo not drawn),25.1µM*,x,x
COc1ccc(-c2csc(Nc3ccc(C)cn3)n2)cc1,23.8µM*,x,x
Cc1ccc(C(=O)NC(=S)N2CCN(c3ccc([N+](=O)[O-])cc3)CC2)cc1,u,-3.4%,-4.8
Cc1[nH][nH]c(=O)c1C=NCc1cccc(C(F)(F)F)c1,1.2%,x,x
COc1ccccc1NC(C#N)c1ccccc1OCc1ccccc1 (stereo not drawn),17.8µM*,-10.1%,-8.7
Cc1onc(-c2ccccc2Cl)c1C(=O)NCc1ccccc1,1.7%,-12.8%,-14.0
CC(C)C(c1nnnn1Cc1cccs1)N1CCN(C(=O)c2ccco2)CC1 (stereo not drawn),11.5%,x,x
CC(NC(=O)c1ccccc1)(C(=O)O)C(=O)O,-9.6%[13.5 µM],-11.8%,x
S=c1[nH]nc(Cc2noc3ccccc23)n1-c1ccccc1,-2.4%,x,x
Cc1ccc(C(=O)N/C(=C\c2ccc(Cl)cc2)C(=O)NCC2CCCO2)cc1 (stereo not drawn),13.4%,-0.3%,35.6
COc1ccc(NC(=O)CCS(=O)(=O)c2ccccc2)c(OC)c1,0.5%,0.1%,u
COc1cc(NS(=O)(=O)c2ccc(NC(C)=O)cc2)nc(OC)n1,u,1.9%,9.9
Cn1c(=O)[nH]c(=O)c2c1nc(N1CCCCCC1)n2CC(N)=O,14.1µM*,-5.1%,-18.8
N#Cc1ccc(C(=O)Nc2cc(S(=O)(=O)Nc3ccc(Cl)cc3)ccc2N2CCCCC2)cc1,u,3.1%,-8.9
Cc1cc(NC(=O)c2ccc([N+](=O)[O-])cc2)n(C)n1,2.2%,x,x
O=C(O)/C=C/c1nc(-c2ccccc2)n2ccccc12,-4.8%,u,-22.8
CC1CCN(S(=O)(=O)N2CCC(C(=O)NC3CCCC3)CC2)CC1,-1.6%,x,x
Cc1sc(NC(=O)CN(Cc2ccccc2)C(=O)C(C)C)c(C(N)=O)c1C,-14.7%,0.3%,u
CCCc1cc(C(=O)Nc2c(C)n(C)n(-c3ccccc3)c2=O)no1,-11.5%,-10.9%,25.5
SMILES,ALDH1A1 inh,HPGD inh,PNC assembly inh
O=C(Nc1cccc(F)c1)c1ccccc1,2.0%,31.6µM*,-1.5
O=C(N/N=C/c1ccccc1)c1[nH]c2ccc(Br)cc2c1-c1ccccc1,-3.9%,-21.6%,u
O=C(CCc1nnc(-c2ccccc2)o1)c1ccc(Cl)cc1,9.4%,x,x
O=C1c2ccccc2CC1Sc1nnc(-c2ccncc2)o1 (stereo not drawn),1µM*,u,29.0
Nc1ccccc1S[C@@H](C[N+](=O)[O-])c1ccc2c(c1)OCO2,3.55µM*,3.16µM*,x
COc1cccc(C(=O)Nc2ccc(NC(C)=O)cn2)c1,4.2%,-13.1%,-115.7*
COc1ccc(/C=C/C(=O)c2sc(-c3ccc(Cl)cc3)nc2C)cc1,u,-7.2%,29.0
O=C(Nc1ccncc1)c1sc2ccccc2c1Cl,-1.7%,x,x
CCOC(=O)C1=C(C)C(c2cccc(Oc3ccccc3)c2)NC(=S)N1 (stereo not drawn),0.562µM*,-10.0%,-12.0
CNC(=O)Nc1ccccc1C(=O)Nc1ccccc1,1.0%,x,x
Fc1ccc(N2CCN(C(=S)NCC3CCCO3)CC2)cc1 (stereo not drawn),-7.2%,x,x
Cc1ccc([N+](=O)[O-])cc1S(=O)(=O)N(C)C,31.6µM*!,5.2%,x
C#CCOC(=O)[C@H](N)CC(N)=O,0.4%[13.5 µM],-5.6%,x
O=S(=O)(NC1c2cccc3cccc(c23)C1N1CCNCC1)c1ccccc1 (stereo not drawn),-9.0%,-7.8%,u
Cn1c(=O)c(-c2cccs2)nc2cnc(N3CCOCC3)nc21,2.6%,x,x
CCOC(=O)c1c(-c2ccc(OC)cc2)csc1NC(=O)C1CCCO1 (stereo not drawn),8.91µM*,x,x
O=C1CC(=O)N(CCNc2ncc(C(F)(F)F)cc2Cl)C(=O)N1,7.2%,-17.9%,48.9
